The source of these data is PubChem BioAssay (NCATS).

Molecules are shown by their SMILES. Records with an inconclusive call do not appear. The source made the active and inactive calls. The call rests on the fitted dose curve; in most records, active means well fitted cell-killing curve with a large enough effect; inconclusive means small, poorly fitted or top-dose-only effect, or effect the other way; inactive means no such curve, though single readings can be large or run the other way.
Potency means the concentration at half of the fitted maximal effect.

A short description of one experiment: Quantitative High-Throughput drug screen in 47 multiple myeloma cell lines against the NCATS MIPE library collection: H1112_PLB cell viability assay (AID 1918967; further: nearly all actives have a fitted effect of over 30% in size). Particulars: H1112 myeloma cells viability, ATP luminescence, 48 h; series mostly up to 45.8 µM. In outline: (§1)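 CellTiter-Glo ATP luminescence gave viability after 48 h compound treatment at 37C of 500 multiple myeloma cells per well. Normalisation used DMSO-only wells as 100% and media-only wells as 0% viability; primary qHTS of approved and investigational drugs.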
For the compound `c1ccc2c(CN3CCNCC3)cccc2c1`, the Potency result was “inactive”.
Consider `CSCC[C@@H](NC(=O)[C@@H](Cc1ccccc1)NC(=O)CNC(=O)CNC(=O)[C@@H](N)Cc1ccc(O)cc1)C(=O)O`, for which the Potency entry is “inactive”.
In the case of `COCC1(CO)C(=O)C2CCN1CC2` (configuration not stated), the Potency was 20900 nM (active).
For the compound `CCNC(=O)C[C@@H]1N=C(c2ccc(Cl)cc2)c2cc(OC)ccc2-n2c(C)nnc21`, the Potency is 743 nM (active).
In the case of `COc1ccc(C(=O)c2c(C)n(CCN3CCOCC3)c3cc(I)ccc23)cc1`, the Potency is 16600 nM (active).
`O=[N+]([O-])c1ncc[nH]1`: the Potency result was “inactive”.
Consider `CC[C@@]1(O)C(=O)OCc2c1cc1n(c2=O)Cc2cc3ccccc3nc2-1`, for which the Potency is 59 nM (active).
As for `C[C@@H]1CC[C@@]2(OC1)O[C@H]1C[C@H]3[C@@H]4CC=C5C[C@@H](O[C@@H]6O[C@H](CO)[C@@H](O[C@@H]7O[C@@H](C)[C@H](O)[C@@H](O)[C@@H]7O)[C@H](O)[C@@H]6O[C@@H]6O[C@@H](C)[C@H](O)[C@@H](O)[C@@H]6O)CC[C@]5(C)[C@@H]4CC[C@]3(C)[C@@H]1[C@H]2C`, the Potency is 4690 nM (active).
`Cc1c(C(=O)Nc2cccc(C(F)(F)F)c2)cc(-c2ccccc2)n1CCCN1CCOCC1`: the Potency was 3720 nM (active).
As for `O=c1[nH]c2ccc(Cl)cc2c(N[C@@H]2CN3CCC2CC3)c1-c1nc2ccccc2[nH]1`, the Potency is 418 nM (active).
Consider `COc1ccc(CC2NCCc3cc(OC)c(OC)cc32)cc1OC` (configuration not stated), for which the Potency entry was “inactive”.
For the compound `CCOP(=O)(OCC)C(C)NC(=O)N(CCCl)N=O` (configuration not stated), the Potency result was “inactive”.
As to `CC(C)[C@]12O[C@@H]1[C@@H]1O[C@]13[C@]1(O[C@H]1C[C@@H]1C4=C(CC[C@@]13C)C(=O)OC4)[C@H]2O`, the Potency result is “inactive”.
`CC(N[C@H]1C[C@H]1c1ccccc1)c1ccc2c(c1)OCCO2` (some centres not stated): the Potency entry was “inactive”.
Regarding `CN(C)[C@@H]1C(=O)C(C(N)=O)=C(O)[C@@]2(O)C(=O)C3=C(O)c4c(O)cccc4[C@@](C)(O)[C@H]3[C@H](O)[C@@H]12`, the Potency result is “inactive”.

The nature of the next experiment: Quantitative High-Throughput drug screen in 47 multiple myeloma cell lines against the NCATS MIPE library collection: Karpas25_ECACC cell viability assay (AID 1918968; further: nearly all actives have a fitted effect of over 35% in size). The settings on record: Karpas25 myeloma viability, CellTiter-Glo ATP, 48 h; series mostly up to 45.8 µM. The method in brief: as §1
For orientation: In ATP-based viability assays light output follows the ATP content of the culture.
With `c1ccc2c(CN3CCNCC3)cccc2c1`, the Potency entry is “inactive”.
On to `CSCC[C@@H](NC(=O)[C@@H](Cc1ccccc1)NC(=O)CNC(=O)CNC(=O)[C@@H](N)Cc1ccc(O)cc1)C(=O)O`, for which the Potency entry was “inactive”.
The same measure, in the same setting: next, `COCC1(CO)C(=O)C2CCN1CC2` (configuration not stated): 3720 nM (active).
For `CCNC(=O)C[C@@H]1N=C(c2ccc(Cl)cc2)c2cc(OC)ccc2-n2c(C)nnc21`, the Potency was 2090 nM (active).
The same measure, in the same setting: next, `COc1cccc2c1[C@]13CCN(CC4CC4)[C@H](C2)[C@]1(OC)CCC(=O)C3`: “inactive”.
As for `CN1CCN(c2ccc([N+](=O)[O-])c3no[n+]([O-])c23)CC1`, the Potency is 18700 nM (active).
For `CCc1c(C(=O)C(N)=O)c2c(OCC(=O)O)cccc2n1Cc1ccccc1`, the Potency result was “inactive”.
The same measure, in the same setting: next, `Cc1ccccc1-n1c(Cn2ncc3c(N)ncnc32)nc2cccc(C)c2c1=O`: 264 nM (active).
Consider `CCOC(=O)c1cncn1[C@H](C)c1ccccc1`, for which the Potency result is “inactive”.
As for `COc1ccc(C(=O)c2c(C)n(CCN3CCOCC3)c3cc(I)ccc23)cc1`, the Potency was 18700 nM (active).
Turning to `CC1=C(O)C(=O)C=C2C1=CC=C1[C@@]2(C)CC[C@@]2(C)[C@@H]3C[C@](C)(C(=O)O)CC[C@]3(C)CC[C@]12C`, the Potency is 833 nM (active).
Consider `CC(C)N[C@@H]1CCn2c(=O)[nH]c3cccc(c32)[C@@H]1O`, for which the Potency was 187 nM (active).
For `COc1ccc2c(c1)CN(C)CC2c1ccc(Cl)c(Cl)c1` (configuration not stated), the Potency is 209 nM (active).
`CC[C@@]1(O)C(=O)OCc2c1cc1n(c2=O)Cc2cc3ccccc3nc2-1`: the Potency is 83.3 nM (active).
For the compound `CC[C@@H]1[C@@H](C)O[C@@](O)([C@@H](C)[C@H](O)[C@H](C)[C@H]2OC(=O)C=CC=C[C@@H](C)[C@@H]([C@@H](C)[C@@H](O)[C@H](C)[C@@]3(O)C[C@H](O[C@H]4C[C@H](O)[C@H](O)[C@H](C)O4)[C@H](CC)[C@@H](C)O3)OC(=O)C=CC=C[C@@H]2C)C[C@H]1O[C@H]1C[C@H](O)[C@H](O)[C@H](C)O1`, the Potency was 743 nM (active).
`COc1ccc2c(c[n+](C)c3c4cc5c(cc4ccc23)OCO5)c1OC`: the Potency is 7430 nM (active).
In the case of `C[C@@H]1CC[C@@]2(OC1)O[C@H]1C[C@H]3[C@@H]4CC=C5C[C@@H](O[C@@H]6O[C@H](CO)[C@@H](O[C@@H]7O[C@@H](C)[C@H](O)[C@@H](O)[C@@H]7O)[C@H](O)[C@@H]6O[C@@H]6O[C@@H](C)[C@H](O)[C@@H](O)[C@@H]6O)CC[C@]5(C)[C@@H]4CC[C@]3(C)[C@@H]1[C@H]2C`, the Potency was 3320 nM (active).
